Reference: PubChem BioAssay AID651871 (Sanford-Burnham Center for Chemical Genomics, 2012)

Test system: HL-1
Assay: protection of cardiomyocytes from stress damage, SAR follow-up, cell-based, panel, H9c2 and HL-1, ATP luminescence, set 2 (AID 651871);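 note: cells exposed to stressor for 2 h before ATP readout; reference of the scale not given here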
Settings: H9c2/HL-1 cardiomyocytes, 2-deoxyglucose stress, with 2-deoxyglucose, run 16, at 79 µM (top of the series)

| Structure (SMILES) | activity (protection/inhibition) [%] |
| --- | --- |
| COc1ccc2c(c1OC)C(=O)N1c3ccccc3C(=O)N(Cc3cccc(Cl)c3Cl)C21 (stereo not drawn) | -9.37 |
| CCOC(=O)c1cccc(NC(=O)CNC(=O)c2cc(-c3cc(OC)c(OC)c(OC)c3)nc3ccccc23)c1 | 130 |
| COc1ccc2nc(-c3cc(OC)c(OC)c(OC)c3)cc(C(=O)NCC(=O)Nc3ccc(C(C)=O)cc3)c2c1 | 84.4 |
